D3 antag = qHTS of D3 Dopamine Receptor Antagonist: qHTS | D(3) dopamine receptor (Homo sapiens), P35462 | max response, negative = inhibition, % | hit rate 2.5% among 360,000 | D3R cells, DiscoveRx beta-arrestin luminescence, antagonist mode; stronger effect = lower value | AID 652054, 2013; in the data active = max response below about -50%; inconclusive = no clear call, values can overlap the other calls; note: % is set by controls: 0 for no effect and ±100 for the full control effect
Target sequence (P35462 whole entry, looked up): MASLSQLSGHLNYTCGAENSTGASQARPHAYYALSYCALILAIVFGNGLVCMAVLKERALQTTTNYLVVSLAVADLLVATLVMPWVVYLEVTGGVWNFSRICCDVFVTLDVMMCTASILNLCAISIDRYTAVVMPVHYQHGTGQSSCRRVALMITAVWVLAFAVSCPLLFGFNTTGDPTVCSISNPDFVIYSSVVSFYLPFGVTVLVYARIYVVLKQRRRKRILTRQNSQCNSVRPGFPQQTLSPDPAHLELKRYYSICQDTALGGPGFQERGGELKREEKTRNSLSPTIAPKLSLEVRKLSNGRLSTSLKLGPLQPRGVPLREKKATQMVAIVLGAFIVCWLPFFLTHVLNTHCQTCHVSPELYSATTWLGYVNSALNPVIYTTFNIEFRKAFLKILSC
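Cells expressing the human receptor were seeded at 1500 cells/well, incubated overnight at 37 degrees C in 5% CO2, then exposed to library compounds with dopamine controls for 90 minutes at 37 degrees C before luminescent detection.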
D1 PAM = Potentiators of Human D1 Dopamine Receptor: qHTS; D(1A) dopamine receptor (Homo sapiens), P21728; HEK293 TREx D1 cells, calcium flux, dopamine EC20 potentiation; potentiation, % at 10 µM; hit rate 0.036% among 360,000; in the data active = potentiation above about 30%; note: 0% is about no effect
D1 ag = Allosteric Agonists of the Human D1 Dopamine Receptor: qHTS; D(1A) dopamine receptor (Homo sapiens), P21728; HEK293 T-REx D1 cells, calcium flux, agonist mode; activation, % at 2 µM; hit rate 1% among 360,000; AID 504660, 2011; in the data active = activation above about 30%; note: 0% is about no effect
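Agonism was scored from calcium flux recorded over 180 s (1 read/s) after pintool compound addition, following a 10-cycle baseline. Cells were inducible force-coupled HEK293 TREx D1, plated overnight at 30 C and loaded with no-wash calcium dye.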
DRD3 agonist = qHTS of D3 Dopamine Receptor Agonist: qHTS; D3R DiscoveRx beta-arrestin cells, luminescence, 90 min; D(3) dopamine receptor (Homo sapiens), P35462; hit rate 0.58% among 410,000; max activation, %; in the data active = max activation above about 30%; note: 0% is about no effect
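Cells at 1500/well, incubated overnight, then treated with pinned compounds (dopamine as control) for 90 min at 37 degrees C. DiscoveRx reagent added for 30 - 60 minutes at room temperature; luminescence read.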
D1 antag = Antagonist of Human D 1 Dopamine Receptor: qHTS | D(1A) dopamine receptor (Homo sapiens), P21728 | HEK293 TREx D1 cells, calcium flux, dopamine EC80; stronger effect = lower value | activity change, negative = inhibition, % at 10 µM | hit rate 3.2% among 360,000 | AID 504652, 2011; in the data active = activity change below about -30%; note: % is set by controls: 0 for no effect and ±100 for the full control effect
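Tetracycline-induced HEK293 Trex D1 cells, force-coupled to calcium, dye-loaded; compounds added and read 180 s, then EC80 dopamine added and calcium flux tracked kinetically another 180 s.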
An asterisk follows results filed as active; ? = inconclusive; . = not tested or not shown; ! = not active in a repeat. Hits are enriched below; roughly 6.1% of the tested compounds scored in any of these assays.

SMILES	D3 antag	D1 PAM	D1 ag	DRD3 agonist	D1 antag
O=C(OCn1ncc(Br)c(Br)c1=O)c1ccccc1Cl	-88*	-7	-3	-33	-10
CC(C)Cn1c(=O)c2sccc2n2c(CCCC(=O)NCC(C)c3ccccc3)nnc12 (centres undefined)	.	0	2	2	5
CC1Sc2ccc(S(=O)(=O)CCC(=O)N3CCN(c4cccc(Cl)c4)CC3)cc2NC1=O (centres undefined)	26	5	10	2	-42*
Cn1nnc(NC(=S)NC(=O)c2cc(Cl)ccc2Cl)n1	-70*	-3	3	-21	-12
Cc1ccccc1NC(=O)c1c(NC(=O)c2ccccc2)sc2c1CCC2	.	-3	-1	-7	11
Cc1ccc(SCc2nc(-c3ccc(C(=O)NCC(C)c4ccccc4)cc3)oc2C)cc1 (centres undefined)	.	4	30*	-14	-5
O=C(CC1N=C2c3ccccc3N=C(SCC(=O)Nc3ccc(F)cc3)N2C1=O)NCc1ccc2c(c1)OCO2 (centres undefined)	.	-2	0	-3	22
Cc1ccc(OCC(=O)Nc2ccc(C(=O)OCc3cc(=O)n4nc(C5CC5)sc4n3)cc2)cc1	.	-1	-1	-6	-5
Cc1nn(-c2ccc(C(=O)O)cc2)c2c1C(=O)CC(C)(C)C2	2	-2	3	5	-13
Cc1nn(C)c(C(=O)NC(=S)Nc2ccccc2Br)c1Cl	14	8	2	3	-4
Cc1sc2ncnc(N/N=C/c3cccc(O)c3)c2c1C	10	6	1	8	3
CC(C)C[C@H]1CN(CCCC[C@@H]2CNC(=O)C(=O)N2CCc2ccccc2)C(=O)C(=O)N1Cc1ccccc1	-18	.	.	-3	.
Cc1ccc(S(=O)(=O)N2CCSC2=Nc2ccccc2)cc1	.	-2	5	.	-7
COC(=O)[C@@H]1C[C@@H](c2ccccc2)[C@H](C)C1(C)C	-20	9	3	1	25
CCOc1ccccc1NC(=O)c1c(NC(=O)COc2ccccc2)sc2c1CCCCC2	.	1	1	-20	1
CCCOc1ccc(C(=O)Nc2cc(-c3nc4cc(C)cc(C)c4o3)ccc2C)cc1	.	0	0	8	9
CC12CCC(=O)C=C1CCCC2=O (centres undefined)	-6	.	.	7	.
OCCC#Cc1ccc(CN2CCN(C3CCCCC3)C(CCO)C2)cc1 (centres undefined)	-14	-5	3	-15	-2
Clc1ccc(CSc2snnc2-c2ccccc2)c(Cl)c1	-4	-5	51*	-10	-10
CC(=O)N(/N=C/c1ccc([N+](=O)[O-])o1)c1nc2ccccc2c(=O)n1-c1ccccc1	-54*	-4	1	-22	0
O=[N+]([O-])c1ccccc1OCC(O)CN1CCN(CC(O)COc2ccccc2[N+](=O)[O-])CC1 (centres undefined)	-93*	0	9	-5	-46*
CCOc1ccc(NC(=O)Cn2ccn3nc(-c4ccc(OC)c(OC)c4)cc3c2=O)cc1	.	0	-1	-8	-5
CCOC(=O)c1oc2cccc(O)c2c1C	-17	-3	2	-7	-1
CCC(=O)O[C@H]1CC[C@H]2[C@@H]3CCc4cc(O)ccc4[C@H]3CC[C@]12C	.	.	.	17	.
COc1ccc(/C=C/c2cc(C(=O)O)c3ccccc3n2)cc1	-25	-4	0	-12	-33*
SMILES	D3 antag	D1 PAM	D1 ag	DRD3 agonist	D1 antag
CC1(C(=O)NS(=O)(=O)c2cccc(Cl)c2)CCN1C(=O)CC1CC1 (centres undefined)	0	.	.	52*	.
COc1ccccc1C1c2[nH]c3ccccc3c2CCN1Cc1cnc(C)s1 (centres undefined)	72	2	1	2	2
COc1ccc(OC)c(NC(=O)C(=O)NNC(=O)C23CC4CC(CC(C4)C2)C3)c1	9	11	40*	4	0
Cn1c(SCc2nnc(-c3ccccc3Br)o2)nc2sc3c(c2c1=O)CCC3	27	4	6	34*	-22
O=C(COCc1cc(-c2ccc3c(c2)OCO3)on1)Nc1cc(C(F)(F)F)ccc1Cl	.	-2	33*	4	-7
O=C(NCCCNc1ccc(C(F)(F)F)cc1[N+](=O)[O-])c1cc(F)c(F)cc1Cl	8	-5	16	1	-43*
O=C(N/N=C/c1ccc(OC(=O)c2ccccc2)c([N+](=O)[O-])c1)c1ccc(O)cc1	-24	-10	4	-7	-33*
COc1ccc(S(=O)(=O)N2CCCCC2)cc1NC(=O)CN(C)C1CCCCC1	4	-10	2	-4	-10
CCOC(=O)c1c(C)[nH]c(NC(=O)NNC(=O)c2ccccc2Cl)c1C	42	-10	1	0	-31*
Cc1cc(N2CCN(C)CC2)nc2ccc(NC(=S)NCCN3CCc4ccccc4C3)cc12	-76*	-6	4	-20	4
Cc1cc(N2CCC(C(=O)Nc3ccc(Cl)cc3)CC2)n2nc(C)c(-c3ccc(Cl)cc3)c2n1	.	-4	1	3	-14
CCC(C(=O)NC1CC(C)(C)NC(C)(C)C1)c1ccccc1 (centres undefined)	0	-14	-1	2	-4
CCCCN(Cc1nc2ccccc2c(=O)[nH]1)C(=O)COc1ccc(F)cc1Cl	2	-15	-1	2	-42*
COc1cc(C#Cc2c(C=O)n(C)c3ccccc23)cc(OC)c1	81	0	5	50*	.
CCC(NC(=O)COC(=O)C1CC2CCCC(C1)C2=O)c1ccc(Br)cc1 (centres undefined)	-12	-6	5	5	-56*
COc1ccc(-n2nc3c(c2NC(=O)C(=O)N2CCN(C)CC2)CSC3)cc1	.	-2	-1	-2	.
COc1ccccc1NC(=O)COC(=O)CCn1c(C)csc1=O	0	-8	0	2	-33*
COc1ccc2cc3c(N)c(C(=O)NCc4ccco4)sc3nc2c1	-55*	5	4	-3	-5
C[C@H]1CN([C@@H](C)CO)S(=O)(=O)c2ccc(Br)cc2O[C@@H]1CN(C)C(=O)Cc1ccccc1	8	.	.	4	.
Cc1cc(NC(=O)C2CCN(C(=O)c3ccco3)CC2)ccc1Br	-17	-5	9	-21	-37*
CC(C)c1ccc(CN2CCSCC2)cc1	-17	1	-3	-5	41
COc1ccccc1N(CC(=O)NCCSCc1ccc(Cl)cc1)S(C)(=O)=O	2	-7	6	-4	-58*!
CC(=O)Nc1c(C#N)c(-c2ccccc2)c(C#N)c(=O)n1-c1ccc(C)cc1	-7	.	.	-4	.
CCC1CCCCN1CCNC(=O)C1CCN(S(=O)(=O)c2cccc3nsnc23)CC1 (centres undefined)	3	35*	2	3	-2

Compound activity: PubChem, National Center for Advancing Translational Sciences (NCATS)
